# Measurements reported in article PMC7862700, “An all-to-all approach to the identification of sequence-specific readers for epigenetic DNA modifications on cytosine”.
# Assays:
# Assay in all cases: DAPPL (digital affinity profiling via proximity ligation, sequencing); 10 mM Tris-HCl pH 7.5, 50 mM NaCl, 1 mM DTT, 4% glycerol, room temperature, 30 min; GST-TFs on glutathione beads, 16-mer random dsDNA library, 0.1% formaldehyde crosslink after washing; high values mean tight binding
# FEV = target: T1, FEV (Homo sapiens, UniProt Q99581 1-238); conditions: protein: recombinant; tags: N-terminal GST; dsDNA, one strand shown
# T1 sequence: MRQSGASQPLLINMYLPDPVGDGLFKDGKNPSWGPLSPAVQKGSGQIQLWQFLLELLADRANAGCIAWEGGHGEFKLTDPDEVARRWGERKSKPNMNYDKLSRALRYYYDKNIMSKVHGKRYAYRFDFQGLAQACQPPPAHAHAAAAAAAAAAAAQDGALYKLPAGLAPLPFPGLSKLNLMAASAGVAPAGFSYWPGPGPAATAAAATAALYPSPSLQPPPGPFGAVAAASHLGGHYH
# How it was run: (§1)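 Pools of DNA-barcoded human transcription factors, expressed in yeast as GST fusions on glutathione beads and combined with a tag-only sample, were incubated with 200 nmole of a 16-mer random double-stranded DNA library. Incubation took 30 min at room temperature in Tris/NaCl/DTT/glycerol buffer and was followed by washing, 0.1% formaldehyde crosslinking, proximity ligation (BsaI/T4 ligase, 1 h, 37 °C), PCR amplification and sequencing on an Illumina NextSeq500. Binding signal is the ratio of a hexamer's read frequency for a factor to its frequency for the tag-only sample.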
# ETV5 = ETV5 (Homo sapiens, UniProt P41161 1-510); conditions: protein: recombinant; tags: N-terminal GST; dsDNA, one strand shown
# ETV5, sequence (P41161 whole entry): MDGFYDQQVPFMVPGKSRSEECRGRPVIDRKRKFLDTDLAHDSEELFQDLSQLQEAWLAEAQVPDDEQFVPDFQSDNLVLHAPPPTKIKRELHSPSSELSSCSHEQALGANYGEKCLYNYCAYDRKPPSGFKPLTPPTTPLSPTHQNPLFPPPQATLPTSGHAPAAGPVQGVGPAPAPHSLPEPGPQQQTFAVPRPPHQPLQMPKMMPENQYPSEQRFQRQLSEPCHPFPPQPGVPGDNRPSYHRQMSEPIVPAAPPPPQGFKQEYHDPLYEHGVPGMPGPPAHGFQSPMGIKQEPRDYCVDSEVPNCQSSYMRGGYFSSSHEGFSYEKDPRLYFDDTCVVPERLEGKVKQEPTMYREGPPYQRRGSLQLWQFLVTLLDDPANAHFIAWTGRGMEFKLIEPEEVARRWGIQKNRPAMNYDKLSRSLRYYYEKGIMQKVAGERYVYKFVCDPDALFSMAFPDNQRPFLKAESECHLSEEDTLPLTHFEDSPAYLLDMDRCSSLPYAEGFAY
# How it was run: as §1
# HSF1 = HSF1 (Homo sapiens, UniProt Q00613 1-529); conditions: protein: recombinant; tags: N-terminal GST; chain copies: 3; dsDNA, one strand shown
# HSF1, sequence (Q00613 whole entry): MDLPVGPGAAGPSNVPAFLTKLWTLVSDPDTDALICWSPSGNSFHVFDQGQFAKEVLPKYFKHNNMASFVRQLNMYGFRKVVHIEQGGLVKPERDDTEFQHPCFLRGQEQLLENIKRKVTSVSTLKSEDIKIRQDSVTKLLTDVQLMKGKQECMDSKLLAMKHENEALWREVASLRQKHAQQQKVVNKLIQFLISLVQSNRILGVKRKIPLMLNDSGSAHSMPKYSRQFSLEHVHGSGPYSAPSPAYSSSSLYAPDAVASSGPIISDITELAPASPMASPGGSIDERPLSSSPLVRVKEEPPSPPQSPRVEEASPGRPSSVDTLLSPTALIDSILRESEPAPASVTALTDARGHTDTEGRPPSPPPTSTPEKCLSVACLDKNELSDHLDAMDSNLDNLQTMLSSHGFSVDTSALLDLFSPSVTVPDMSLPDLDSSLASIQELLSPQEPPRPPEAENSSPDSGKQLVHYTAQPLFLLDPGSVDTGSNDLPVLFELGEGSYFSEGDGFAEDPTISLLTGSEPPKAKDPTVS
# How it was run: as §1
# SPIC = target: T2, SPIC (Homo sapiens, UniProt Q8N5J4 1-248); conditions: protein: recombinant; tags: N-terminal GST; dsDNA, one strand shown
# T2 sequence: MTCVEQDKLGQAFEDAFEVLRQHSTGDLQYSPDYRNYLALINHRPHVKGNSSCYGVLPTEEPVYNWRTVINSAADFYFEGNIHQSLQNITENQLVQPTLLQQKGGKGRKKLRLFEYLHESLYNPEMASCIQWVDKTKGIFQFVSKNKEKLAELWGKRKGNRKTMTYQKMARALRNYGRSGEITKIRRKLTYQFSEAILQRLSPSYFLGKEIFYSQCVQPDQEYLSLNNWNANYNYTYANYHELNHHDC
# How it was run: as §1
# ELF4 = ELF4 (Homo sapiens, UniProt Q99607 1-663); conditions: protein: recombinant; tags: N-terminal GST; dsDNA, one strand shown
# ELF4, sequence (Q99607 whole entry): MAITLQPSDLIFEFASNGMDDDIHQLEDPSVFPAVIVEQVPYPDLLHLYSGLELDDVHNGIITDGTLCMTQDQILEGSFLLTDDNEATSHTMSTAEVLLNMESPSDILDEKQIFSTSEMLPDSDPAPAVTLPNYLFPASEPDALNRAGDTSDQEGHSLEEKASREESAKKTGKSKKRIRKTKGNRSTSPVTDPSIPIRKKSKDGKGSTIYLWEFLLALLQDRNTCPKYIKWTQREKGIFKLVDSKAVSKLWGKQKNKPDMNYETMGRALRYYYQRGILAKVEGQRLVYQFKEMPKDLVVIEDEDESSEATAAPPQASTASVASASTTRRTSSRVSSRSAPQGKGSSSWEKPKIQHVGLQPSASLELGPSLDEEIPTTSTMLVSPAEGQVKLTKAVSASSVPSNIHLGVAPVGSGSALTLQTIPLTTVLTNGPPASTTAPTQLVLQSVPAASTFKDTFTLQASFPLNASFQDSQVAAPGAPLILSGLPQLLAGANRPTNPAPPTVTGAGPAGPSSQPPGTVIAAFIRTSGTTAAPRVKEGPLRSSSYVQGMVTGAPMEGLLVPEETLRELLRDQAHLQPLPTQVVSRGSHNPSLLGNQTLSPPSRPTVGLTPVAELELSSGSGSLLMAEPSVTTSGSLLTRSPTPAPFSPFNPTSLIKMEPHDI
# How it was run: as §1
# ELK4 = target: T3, ELK4 (Homo sapiens, UniProt P28324-2 1-405); conditions: protein: recombinant; tags: N-terminal GST; dsDNA, one strand shown
# T3 sequence: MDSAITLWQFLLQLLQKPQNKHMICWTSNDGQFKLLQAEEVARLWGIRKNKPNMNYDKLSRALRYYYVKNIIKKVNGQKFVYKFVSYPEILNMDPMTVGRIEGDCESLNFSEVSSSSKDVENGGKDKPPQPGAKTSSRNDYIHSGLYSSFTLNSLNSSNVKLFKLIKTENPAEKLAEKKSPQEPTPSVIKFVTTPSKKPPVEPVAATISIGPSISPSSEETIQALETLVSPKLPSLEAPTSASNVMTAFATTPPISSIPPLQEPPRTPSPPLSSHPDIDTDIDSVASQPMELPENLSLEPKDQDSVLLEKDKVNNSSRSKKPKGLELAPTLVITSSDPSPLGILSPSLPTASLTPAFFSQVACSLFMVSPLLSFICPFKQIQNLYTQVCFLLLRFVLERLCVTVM
# How it was run: as §1
# ETV2 = target: T4, ETV2 (Homo sapiens, UniProt O00321 1-342); conditions: protein: recombinant; tags: N-terminal GST; dsDNA, one strand shown
# T4 sequence: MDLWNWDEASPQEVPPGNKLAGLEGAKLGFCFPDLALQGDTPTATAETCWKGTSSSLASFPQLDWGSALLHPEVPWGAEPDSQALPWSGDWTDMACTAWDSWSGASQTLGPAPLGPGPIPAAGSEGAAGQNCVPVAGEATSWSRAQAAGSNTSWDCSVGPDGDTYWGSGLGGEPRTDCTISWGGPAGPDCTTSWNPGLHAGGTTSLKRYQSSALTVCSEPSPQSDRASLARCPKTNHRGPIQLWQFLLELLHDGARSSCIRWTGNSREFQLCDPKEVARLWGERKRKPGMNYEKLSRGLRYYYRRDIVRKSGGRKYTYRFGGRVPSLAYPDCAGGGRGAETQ
# How it was run: as §1
# ELF3 = target: T5, ELF3 (Homo sapiens, UniProt P78545 1-371); conditions: protein: recombinant; tags: N-terminal GST; dsDNA, one strand shown
# T5 sequence: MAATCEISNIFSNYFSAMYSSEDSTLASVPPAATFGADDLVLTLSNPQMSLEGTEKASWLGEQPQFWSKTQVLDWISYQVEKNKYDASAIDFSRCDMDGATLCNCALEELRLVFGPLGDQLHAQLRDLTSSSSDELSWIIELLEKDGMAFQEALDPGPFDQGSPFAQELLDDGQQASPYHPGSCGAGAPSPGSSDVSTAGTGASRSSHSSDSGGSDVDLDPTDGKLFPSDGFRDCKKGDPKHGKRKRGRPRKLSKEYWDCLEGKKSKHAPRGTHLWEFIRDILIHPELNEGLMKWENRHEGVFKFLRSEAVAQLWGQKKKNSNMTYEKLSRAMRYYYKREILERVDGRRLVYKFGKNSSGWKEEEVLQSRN
# How it was run: as §1
# CRX = CRX (Homo sapiens, UniProt O43186 1-299); conditions: protein: recombinant; tags: N-terminal GST; dsDNA, one strand shown
# CRX, sequence (O43186 whole entry): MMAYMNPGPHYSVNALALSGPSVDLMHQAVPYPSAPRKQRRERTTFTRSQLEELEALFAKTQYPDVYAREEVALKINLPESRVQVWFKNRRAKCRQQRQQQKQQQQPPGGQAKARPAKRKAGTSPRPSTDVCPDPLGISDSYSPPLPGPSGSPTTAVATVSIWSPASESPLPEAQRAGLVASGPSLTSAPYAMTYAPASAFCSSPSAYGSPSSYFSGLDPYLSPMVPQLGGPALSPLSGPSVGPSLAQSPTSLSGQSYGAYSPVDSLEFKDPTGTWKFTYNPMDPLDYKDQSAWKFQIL
# How it was run: as §1
# ETV1 = ETV1 (Homo sapiens, UniProt P50549 1-477); conditions: protein: recombinant; tags: N-terminal GST; dsDNA, one strand shown
# ETV1, sequence (P50549 whole entry): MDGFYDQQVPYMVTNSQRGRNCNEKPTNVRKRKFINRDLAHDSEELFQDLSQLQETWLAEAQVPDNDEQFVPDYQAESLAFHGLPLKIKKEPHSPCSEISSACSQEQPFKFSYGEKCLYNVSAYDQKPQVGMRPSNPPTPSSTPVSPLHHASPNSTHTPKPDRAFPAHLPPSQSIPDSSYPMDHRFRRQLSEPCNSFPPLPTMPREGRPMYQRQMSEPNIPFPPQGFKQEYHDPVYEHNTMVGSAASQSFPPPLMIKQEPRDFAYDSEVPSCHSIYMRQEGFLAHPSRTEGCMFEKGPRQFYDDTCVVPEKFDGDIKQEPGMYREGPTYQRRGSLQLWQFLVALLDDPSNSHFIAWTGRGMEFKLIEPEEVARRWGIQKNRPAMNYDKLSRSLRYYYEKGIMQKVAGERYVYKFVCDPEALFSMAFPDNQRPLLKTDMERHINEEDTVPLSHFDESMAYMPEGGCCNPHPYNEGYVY
# How it was run: as §1
# ERF = target: T6, ERF (Homo sapiens, UniProt P50548 1-548); conditions: protein: recombinant; tags: N-terminal GST; dsDNA, one strand shown
# T6 sequence: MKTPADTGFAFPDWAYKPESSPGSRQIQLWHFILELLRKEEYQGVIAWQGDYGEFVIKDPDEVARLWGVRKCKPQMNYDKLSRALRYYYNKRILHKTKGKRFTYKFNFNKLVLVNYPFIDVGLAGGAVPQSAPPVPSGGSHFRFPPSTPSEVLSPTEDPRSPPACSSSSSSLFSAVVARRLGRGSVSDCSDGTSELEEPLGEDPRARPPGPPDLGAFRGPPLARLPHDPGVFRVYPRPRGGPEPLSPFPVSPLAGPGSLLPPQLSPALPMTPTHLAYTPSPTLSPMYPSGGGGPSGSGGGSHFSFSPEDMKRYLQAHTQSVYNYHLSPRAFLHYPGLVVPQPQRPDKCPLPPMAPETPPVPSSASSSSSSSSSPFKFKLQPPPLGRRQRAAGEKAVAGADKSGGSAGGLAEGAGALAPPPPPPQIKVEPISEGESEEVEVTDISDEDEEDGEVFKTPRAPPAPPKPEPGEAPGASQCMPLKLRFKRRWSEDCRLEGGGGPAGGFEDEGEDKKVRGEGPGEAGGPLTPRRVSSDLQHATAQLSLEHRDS
# How it was run: as §1
# ETV3L = target: T7, ETV3L (Homo sapiens, UniProt Q6ZN32 1-361); conditions: protein: recombinant; tags: N-terminal GST; dsDNA, one strand shown
# T7 sequence: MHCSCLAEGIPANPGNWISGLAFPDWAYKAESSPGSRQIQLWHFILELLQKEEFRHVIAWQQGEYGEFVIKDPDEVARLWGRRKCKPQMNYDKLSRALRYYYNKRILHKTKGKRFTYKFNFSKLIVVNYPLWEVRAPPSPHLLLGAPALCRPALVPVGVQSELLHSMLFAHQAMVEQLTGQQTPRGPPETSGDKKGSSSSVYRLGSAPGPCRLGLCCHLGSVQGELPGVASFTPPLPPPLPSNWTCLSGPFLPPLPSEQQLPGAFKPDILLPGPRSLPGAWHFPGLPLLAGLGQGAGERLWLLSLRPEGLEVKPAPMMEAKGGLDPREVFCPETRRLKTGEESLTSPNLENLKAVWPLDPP
# How it was run: as §1
# ETS2 = target: T8, ETS2 (Homo sapiens, UniProt P15036 1-469); conditions: protein: recombinant; tags: N-terminal GST; dsDNA, one strand shown
# T8 sequence: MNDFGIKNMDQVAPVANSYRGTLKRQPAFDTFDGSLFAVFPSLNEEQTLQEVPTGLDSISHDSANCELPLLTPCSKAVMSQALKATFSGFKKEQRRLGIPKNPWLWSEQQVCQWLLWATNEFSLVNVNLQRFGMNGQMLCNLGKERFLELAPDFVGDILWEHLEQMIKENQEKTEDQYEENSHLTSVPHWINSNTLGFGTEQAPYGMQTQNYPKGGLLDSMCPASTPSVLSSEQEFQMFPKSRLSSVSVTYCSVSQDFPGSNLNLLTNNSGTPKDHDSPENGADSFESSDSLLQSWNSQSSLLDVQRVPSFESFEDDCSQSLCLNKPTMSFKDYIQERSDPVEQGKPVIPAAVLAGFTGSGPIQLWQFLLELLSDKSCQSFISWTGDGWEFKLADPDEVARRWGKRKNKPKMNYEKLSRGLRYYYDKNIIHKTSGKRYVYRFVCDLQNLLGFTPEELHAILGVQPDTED
# How it was run: as §1
# SPDEF = target: T9, SPDEF (Homo sapiens, UniProt O95238 1-335); conditions: protein: recombinant; tags: N-terminal GST; dsDNA, one strand shown
# T9 sequence: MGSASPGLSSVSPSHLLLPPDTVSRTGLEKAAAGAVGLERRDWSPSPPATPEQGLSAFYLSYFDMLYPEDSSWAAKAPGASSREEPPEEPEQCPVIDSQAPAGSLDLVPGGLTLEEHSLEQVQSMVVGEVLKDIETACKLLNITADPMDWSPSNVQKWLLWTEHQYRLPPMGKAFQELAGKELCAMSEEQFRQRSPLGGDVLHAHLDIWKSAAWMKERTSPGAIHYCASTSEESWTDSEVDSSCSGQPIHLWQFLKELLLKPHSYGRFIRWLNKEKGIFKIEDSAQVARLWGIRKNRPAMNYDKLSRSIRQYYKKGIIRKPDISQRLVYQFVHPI
# How it was run: as §1
# ETV7 = target: T10, ETV7 (Homo sapiens, UniProt Q9Y603 1-341); conditions: protein: recombinant; tags: N-terminal GST; dsDNA, one strand shown
# T10 sequence: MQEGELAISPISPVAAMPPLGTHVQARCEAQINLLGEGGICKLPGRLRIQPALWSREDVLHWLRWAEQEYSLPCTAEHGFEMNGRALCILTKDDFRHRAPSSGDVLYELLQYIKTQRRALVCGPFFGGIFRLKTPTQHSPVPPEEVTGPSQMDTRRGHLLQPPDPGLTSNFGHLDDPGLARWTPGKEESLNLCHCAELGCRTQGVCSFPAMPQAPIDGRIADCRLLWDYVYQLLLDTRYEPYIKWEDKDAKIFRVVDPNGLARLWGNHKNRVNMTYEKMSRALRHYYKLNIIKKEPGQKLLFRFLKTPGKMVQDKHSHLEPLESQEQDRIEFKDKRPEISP
# How it was run: as §1
# ELF5 = target: T11, ELF5 (Homo sapiens, UniProt Q9UKW6-2 1-255); conditions: protein: recombinant; tags: N-terminal GST; dsDNA, one strand shown
# T11 sequence: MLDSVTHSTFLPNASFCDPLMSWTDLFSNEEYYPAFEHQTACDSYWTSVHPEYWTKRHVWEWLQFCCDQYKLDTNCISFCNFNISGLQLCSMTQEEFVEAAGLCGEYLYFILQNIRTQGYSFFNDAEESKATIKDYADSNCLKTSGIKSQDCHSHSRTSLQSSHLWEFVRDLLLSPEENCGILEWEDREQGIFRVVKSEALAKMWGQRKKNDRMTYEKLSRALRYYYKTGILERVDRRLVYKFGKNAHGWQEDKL
# How it was run: as §1
# ETV3 = target: T12, ETV3 (Homo sapiens, UniProt P41162-2 1-143); conditions: protein: recombinant; tags: N-terminal GST; dsDNA, one strand shown
# T12 sequence: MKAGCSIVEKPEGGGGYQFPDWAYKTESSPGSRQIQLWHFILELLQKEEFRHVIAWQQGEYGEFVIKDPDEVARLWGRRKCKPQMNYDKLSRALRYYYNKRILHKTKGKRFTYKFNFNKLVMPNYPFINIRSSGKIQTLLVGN
# How it was run: as §1
# ETV6 = ETV6 (Homo sapiens, UniProt P41212 1-452); conditions: protein: recombinant; tags: N-terminal GST; dsDNA, one strand shown
# ETV6, sequence (P41212 whole entry): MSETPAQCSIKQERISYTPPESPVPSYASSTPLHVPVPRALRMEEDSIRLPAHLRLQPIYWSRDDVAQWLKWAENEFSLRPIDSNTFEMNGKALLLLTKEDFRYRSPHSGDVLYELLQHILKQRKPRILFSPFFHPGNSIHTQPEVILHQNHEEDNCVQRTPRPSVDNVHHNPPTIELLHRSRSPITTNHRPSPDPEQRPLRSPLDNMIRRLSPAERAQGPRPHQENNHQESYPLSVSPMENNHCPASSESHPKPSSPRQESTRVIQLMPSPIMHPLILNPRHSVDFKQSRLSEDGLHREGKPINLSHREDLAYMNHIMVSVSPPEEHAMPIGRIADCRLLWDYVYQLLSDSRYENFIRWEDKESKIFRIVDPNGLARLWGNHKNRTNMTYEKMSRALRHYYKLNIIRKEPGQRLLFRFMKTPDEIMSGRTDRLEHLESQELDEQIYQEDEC
# How it was run: as §1
sequence,measurement,setting,value
ATGTAA,binding signal,FEV,"1.2 fold enrichment (6-mer frequency, TF over GST control)"
same,binding signal,ETV5,"1.24 fold enrichment (6-mer frequency, TF over GST control)"
same,binding signal,HSF1,"1.28 fold enrichment (6-mer frequency, TF over GST control)"
same,binding signal,SPIC,"1.17 fold enrichment (6-mer frequency, TF over GST control)"
same,binding signal,ELF4,"1.23 fold enrichment (6-mer frequency, TF over GST control)"
same,binding signal,ELK4,"1.28 fold enrichment (6-mer frequency, TF over GST control)"
same,binding signal,ETV2,"1.15 fold enrichment (6-mer frequency, TF over GST control)"
same,binding signal,ELF3,"1.39 fold enrichment (6-mer frequency, TF over GST control)"
same,binding signal,CRX,"1.41 fold enrichment (6-mer frequency, TF over GST control)"
same,binding signal,ETV1,"1.27 fold enrichment (6-mer frequency, TF over GST control)"
same,binding signal,ERF,"1.18 fold enrichment (6-mer frequency, TF over GST control)"
same,binding signal,ETV3L,"1.26 fold enrichment (6-mer frequency, TF over GST control)"
same,binding signal,ETS2,"1.37 fold enrichment (6-mer frequency, TF over GST control)"
same,binding signal,SPDEF,"1.32 fold enrichment (6-mer frequency, TF over GST control)"
same,binding signal,ETV7,"1.26 fold enrichment (6-mer frequency, TF over GST control)"
same,binding signal,ELF5,"1.3 fold enrichment (6-mer frequency, TF over GST control)"
same,binding signal,ETV3,"1.32 fold enrichment (6-mer frequency, TF over GST control)"
same,binding signal,ETV6,"1.3 fold enrichment (6-mer frequency, TF over GST control)"
